Source: PubChem BioAssay
Sampled rows, rich in hits. Any-hit rate of the full collection: about 4.3%.
esBAF inh – Bmi1 luciferase reporter increase in mESCs, primary screen, esBAF inhibitor project, mouse ES cells, Bmi1 luciferase knock-in, single point; 24 h; 100% = twice the neutral-well signal; reporter increase, % at 12.5 µM; AID 602393, 2012; 350,000 compounds, 2% hits; in the data active = activation above about 40%; inconclusive = no clear call, values can overlap the other calls;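 also: 0% = median of the plate's neutral control wells and 100% = double that signal; a rise in the Bmi1 reporter signal indicates esBAF inhibition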
Wnt act – Wnt/beta-catenin pathway activators, primary screen, cell-based, plate reader, single point | Wnt/beta-catenin reporter cell assay, activator | activation, % at 9.35 µM | 300,000 compounds, 1.2% hits | AID 743398, 2014; in the data active = activation above about 30%, passing the limit was not always enough; inconclusive = no clear call, values can overlap the other calls;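 also: 0% = neutral control wells and 100% = positive control wells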
SMARCA2 activ – SMARCA2 (BRM) function activators, primary screen, cell-based, luminescence, high throughput | MG213 cells, MMTV-luciferase reporter, dexamethasone, overnight | activation, % at 9.1 µM | 370,000 compounds, 1% hits; in the data active = activation above about 7.8%;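 also: 0% = vehicle wells and 100% = reference activator wells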
HSF-1 act – HSF-1 activators, primary screen, NIH3T3-HGL cells, MG132 stress, luminescence, single point; activation, % at 9 µM; AID 504408, 2011; 300,000 compounds, 1.7% hits; NIH3T3-HGL HSF-1 luciferase reporter, 8 h; 100% = twice DMSO control signal;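 active = mean replicate activation of at least 50% with a set share of replicates each reaching 50%; inconclusive = only one of those two conditions met; inactive = mean below 50% and too few replicates reaching it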;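 also: 0% = median of the neutral control wells and 100% = twice that signal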
HSF1 inh – HSF1 inhibitors in luciferase reporter cells, primary screen, cell-based, NIH3T3, luminescence; NIH3T3-HGL HSE-luciferase, MG132-induced, luminescence 8 h; hits give low values; activity change, negative = inhibition, % at 7.5 µM (by protocol); 300,000 compounds, 0.77% hits; AID 2098, 2009;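 active = more than half of replicate wells show activity change below -50%, luminescence cut by over half; inconclusive = some wells, but at most half, below -50%; inactive = no replicate well below -50%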;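 also: luciferase reports HSF-1 transcriptional activity via heat shock element; 0% = median of DMSO wells and -100% = zero luminescence signal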
MITF act – activators of MITF-driven TRPM1 promoter reporter, primary screen, cell-based, SK-MEL-5, luciferase, single point | SK-MEL-5 TRPM1-promoter luciferase, 24 h; % of positive control, neutral wells = 0 | activation, % at 12.5 µM | 300,000 compounds, 0.75% hits | AID 588334, 2011;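 active = mean activation of at least 80% with every replicate also reaching 80%; inconclusive = mean reaches 80% but some replicate falls short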;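 also: 0% = neutral control wells and 100% = parthenolide positive control wells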
The depositor's hits bear a star; ? = inconclusive; . = no result given.

SMILES | esBAF inh | Wnt act | SMARCA2 activ | HSF-1 act | HSF1 inh | MITF act
Cc1ccc(C(C)(O)CS(=O)(=O)Cc2ccccc2Cl)cc1 (stereo not given) | 3 | -2 | 5 | 112* | 51 | .
CNC(=O)C[C@H]1CC[C@@H]2[C@H](COC[C@H](O)CN2C(=O)Nc2cccc(OC)c2)O1 | 5 | . | . | . | . | .
O=C(NCCc1cccc(Cl)c1)c1cc2ccccc2oc1=O | 8 | . | . | 278* | 187 | .
C=CCNC(=O)c1ccc2c3n(nc2c1)-c1ccccc1CO3 | 1 | 25 | 6 | 10 | 5 | 30
O=c1oc(CCO)cc2ccc(-c3ccc4[nH]ccc4c3)cc12 | 50* | 43* | 5 | . | . | 117*
CC(Sc1ccc(Cl)cc1)C(=O)NNC(=O)c1csc(N2CCOCC2)n1 (stereo not given) | . | -2 | -1 | -4 | -1 | -10
COc1cc(OC)cc(-c2ncc3ccccn23)c1 | -5 | . | 1 | 33 | 27 | 4
COc1ccc(CNC(C)CCc2ccccc2)cc1 (stereo not given) | -12 | 0 | 0 | -75 | -67* | .
O=C(N/N=C/c1ccnc2ccccc12)c1ccccc1O | 55* | 8 | -1 | 13 | -4 | 29
O=C(Nc1ccccc1)N(O)c1ccc(Cl)cc1 | 68* | . | 3 | 30 | 13 | 32
O=C(CN1CCOCC1)N[C@@H]1CC[C@@H](CCn2cc(C3CC3)nn2)O[C@@H]1CO | -2 | . | . | . | . | .
O=C(C1CCC1)N1CCc2cc(S(=O)(=O)N3CCN(c4ccccn4)CC3)ccc21 | 9 | . | . | 63* | 25 | .
COc1ccc(-c2ccc3c(c2)O[C@@H](CN(C)CC2CC2)[C@@H](C)CN([C@H](C)CO)S3(=O)=O)cc1 | -2 | . | . | . | . | .
O=C(Cc1ccncc1)N1CC[C@@H]2[C@H](CO)Nc3ccc(-c4ccccc4F)cc3[C@@H]21 | 11 | . | . | . | . | .
S=C(NCc1ccco1)Nc1ccc(Br)cc1Cl | . | 4 | 8 | 199* | 167 | 39
CCOC(=O)c1cnc2cc(-c3ccc(C)cc3)nn2c1C | 71* | -2 | -2 | . | . | .
COCC(=O)Nc1ccc2c(c1)C(=O)N(C)C[C@H](OC)[C@H](C)CN(Cc1ccccc1F)[C@H](C)CO2 | -5 | . | . | . | . | .
CC(=O)N1CCN(C(=O)c2cc3ccccc3o2)CC1 | 2 | -1 | 0 | -6 | 0 | 4
COc1ccc2nc(NC(=O)c3ccco3)sc2c1 | -57 | 3 | -1 | 1 | -11 | -8
CC(=O)N1[C@@H]2c3ccc(-c4ccccc4)c(=O)n3C[C@H]1[C@H](CO)[C@H]2C(=O)N1CCCCC1 | 0 | . | . | . | . | .
CN(C)c1ccc(/C=N/OC(=O)Nc2ccccc2)cc1 | 2 | 52* | 4 | ? | 26 | 34
O=C(COC(=O)c1ccc(O)cc1O)c1ccc2c(c1)OCO2 | 63* | 44* | 1 | 27 | 21 | 45
COc1ccc(CN=C2NN=C(c3ccc(Cl)cc3)CS2)cc1 | . | 1 | -1 | 8 | -2 | 20
C[C@@H](O)C#Cc1ccc([C@@H]2[C@H]3CN(CC4CC4)CCCCN3[C@H]2CO)cc1 | -4 | . | . | . | . | .
COCCCN1CCc2[nH]c(=S)[nH]c(=O)c2C1 | . | . | -3 | 58* | 21 | 4
SMILES | esBAF inh | Wnt act | SMARCA2 activ | HSF-1 act | HSF1 inh | MITF act
O=S(=O)(c1ccccc1)N1CCN(Cc2c(O)ccc3ccccc23)CC1 | 2 | 0 | -4 | . | . | -10
C[C@H]1CN([C@@H](C)CO)C(=O)c2cccc(NC(=O)Nc3ccccc3)c2O[C@@H]1CN(C)C | 4 | . | . | . | . | .
CCCn1nnc2ccccc2c1=O | 6 | -2 | -1 | 11 | -5 | .
CC(C)(C)N(NS(=O)(=O)c1ccc(F)cc1)c1ccccc1 | 7 | -1 | 0 | 57* | 3 | -10
O=c1[nH]c2ccccc2nc1/C=C/c1ccc(F)cc1 | 56* | -1 | 3 | 41 | 27 | 47
O=[N+]([O-])c1cccc(-c2nnc(-c3ccccc3F)o2)c1 | 40 | 49* | 7 | 13 | 5 | .
O=C(Nc1ccc2c(c1)CCC2)c1ccccc1Br | . | 19 | 5 | 54* | 22 | 43
Cc1cc(-c2csc(Nc3ccccn3)n2)ccc1F | 17 | -3 | -1 | 80* | 31 | 7
O=C(C[C@@H]1C[C@@H]2c3cc(NC(=O)CC4CC4)ccc3O[C@@H]2[C@H](CO)O1)NCc1ccc(Cl)cc1 | 2 | . | . | . | . | .
Cc1ccc(N2CCN(C(=O)N3CCOCC3)CC2)cc1C | . | -2 | -4 | -11 | -9 | -3
COc1ccc(C2=NN(C(=O)CCCC(=O)O)C(c3cccs3)C2)cc1OC (stereo not given) | . | -4 | 2 | 3 | -3 | -1
COc1ccccc1CN1CC[C@@H]2[C@@H](CO)Nc3ccc(-c4ccc(C(=O)N(C)C)cc4)cc3[C@@H]21 | -5 | . | . | . | . | .
Cc1sc(NC(=O)c2ccccc2)c(C#N)c1-c1ccccc1 | . | . | 3 | 57* | 33 | 57
O=C(Nc1ccc2oc(-c3ccccc3F)nc2c1)c1ncn[nH]1 | -3 | 52* | 1 | 10 | 20 | 3
CCc1ccc(C(=O)COC(=O)CNC(=O)c2cccs2)cc1 | -1 | -1 | -2 | -89 | -86* | -11
Cc1[nH]nc(Nc2ccc(Br)cc2)c1[N+](=O)[O-] | . | 4 | 2 | 39 | 21 | .
Cc1ccccc1-c1nnc(CS(=O)(=O)c2ccccc2)o1 | 16 | -3 | 4 | 127* | 76 | 103*
C[C@H](CO)N1C[C@H](C)[C@@H](CN(C)S(=O)(=O)c2ccc(Cl)cc2)Oc2ccc(NC(=O)CCCCCC(=O)Nc3ccccc3N)cc2CC1=O | -14 | . | . | . | . | .
Cn1c(=O)cc(SCC(=O)N2CCOCC2)c2ccc(Cl)cc21 | 13 | -3 | 3 | 98* | 54 | .
Cn1cc(C(=O)C(=O)NCCc2ccccc2)c2ccccc21 | 4 | 1 | 0 | 25 | 5 | 14
COc1ccc(NC(=O)c2cc3cc(OC)ccc3oc2=N)cc1 | 33 | -1 | -2 | -60 | -53* | 40
Fc1ccc(/C=N/Nc2cc(N3CCOCC3)ncn2)cc1 | 9 | 26 | 1 | 9 | 7 | 77
